High-throughput results (PubChem)
CYP2C19 inh: blocks human cytochrome P450 2C19; CYP2C19 Supersomes, luciferin-H EGE luminescence, 30 min; inhibition, % at 5 µM; 96,000 tested, 21% active; AID 778;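 active = CYP2C19 inhibition above a set limit at 5 µM in the primary screen, cut at about 50% in these data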
Target sequence (P33261 whole entry, looked up): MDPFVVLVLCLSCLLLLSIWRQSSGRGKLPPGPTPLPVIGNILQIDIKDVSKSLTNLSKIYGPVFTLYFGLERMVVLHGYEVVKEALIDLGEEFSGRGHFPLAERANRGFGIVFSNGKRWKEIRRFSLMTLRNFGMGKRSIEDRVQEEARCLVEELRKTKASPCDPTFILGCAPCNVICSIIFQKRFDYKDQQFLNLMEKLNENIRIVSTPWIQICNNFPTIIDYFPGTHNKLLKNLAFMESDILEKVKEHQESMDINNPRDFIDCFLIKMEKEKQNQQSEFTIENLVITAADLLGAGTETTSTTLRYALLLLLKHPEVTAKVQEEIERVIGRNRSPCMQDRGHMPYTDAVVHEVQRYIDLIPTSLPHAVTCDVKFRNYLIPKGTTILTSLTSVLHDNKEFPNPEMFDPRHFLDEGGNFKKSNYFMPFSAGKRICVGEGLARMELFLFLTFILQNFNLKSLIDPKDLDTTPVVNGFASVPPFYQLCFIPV
CYP2C9 inhib: inhibitors of human CYP2C9; P11712; CYP2C9 Supersomes, luciferin-H conversion, luminescence; inhibition, % at 5 µM; 96,000 tested, 20% active;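 active = blocking of liver enzyme CYP2C9 beyond about 50% at 5 µM, limit read from the data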
CYP2C9 activ: CYP2C9 (human) activation | P11712 | recombinant CYP2C9, luciferin-H conversion, luminescence; hits give high values; factor 1 = untreated enzyme, 0 = blocked | activation factor at 5 µM | 96,000 tested, 1.4% active;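 active = activation factor of 2 or more for CYP2C9 at a 5 µM dose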
Pyk2 oligo antag: Pyk2 (human) oligomerization antagonism. Q14289. Q293 cells, Pyk2 FERM NanoBiT luminescence; hits give low values. z-score (the deposit names both 25 µM and 10 µM). 99,000 tested, 0.83% active;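 active = Z-score of -3 or lower, scaled per plate to the spread of control and sample wells; inactive = z-score above -3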;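 also: negative z-score means lost luminescence so less FERM oligomerization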
Cav3 T inh: inhibitors of human Cav3.2 T-type calcium channel. O95180. Cav3.2-expressing cells, Fluo-4 calcium fluorescence FDSS; hits give low values. B-score at 10 µM. 100,000 tested, 4% active;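 active = single-dose well whose peak fluorescence ratio is a statistical outlier from its plate by either plate-standardised score or position-corrected B-score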
CYP2C19 activ: activators of human cytochrome P450 2C19. P33261. recombinant CYP2C19, luciferin-H EGE luminescence; hits give high values; 0 = fully inhibited enzyme, 1 = untreated enzyme. activation factor at 5 µM. 96,000 tested, under 10 active. AID 1025;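 active = activation factor of at least 2 at 5 µM in the primary screen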
Large screens that a line does not name were inactive. This is a sample that favours compounds with a hit; in the whole collection about 27% have one here.

COc1ccccc1N(C)S(=O)(=O)c1ccc(C(=O)NC(C)(C)C)cc1	CYP2C9 inhib 72.8 (no result: Cav3 T inh)
O=C(CSc1nnc(CNC(=O)c2cccs2)o1)NC1CCCCC1	none
COc1ccc(C(C[N+](=O)[O-])c2c(-c3ccccc3)cc3ccccn23)c(OC)c1 (stereo unspecified)	CYP2C9 inhib 70.5
CCOC(=O)c1sc2ncn(C(C)C(=O)OC)c(=O)c2c1C (stereo unspecified)	CYP2C19 inh 57, CYP2C9 inhib 54
Cc1ccc(-c2noc(CCC(=O)Nc3ccccc3C)n2)cc1	none
Cn1c(=O)oc2cc(S(=O)(=O)NCCc3ccccc3)ccc21	CYP2C19 inh 79.9
C#Cc1ccc([C@H]2C=C(C(=O)Nc3ccccc3)O[C@@H](OCc3ccc(CO)cc3)C2)cc1	none (no result: CYP2C19 inh, CYP2C9 inhib, CYP2C9 activ, Pyk2 oligo antag, CYP2C19 activ)
CC1(C)CC(=O)C=C(Nc2ccccc2F)C1	none
CCC1SC2=NC(C)=C(C(=O)OC)C(c3ccc(C)cc3)N2C1=O (stereo unspecified)	CYP2C19 inh 98.6, CYP2C9 inhib 79.5
O=S(=O)(Nc1ccc(Oc2ncccn2)c(Cl)c1)c1ccc(Cl)cc1	CYP2C19 inh 99, CYP2C9 inhib 99
CCCCCn1c(N2CCC(C(N)=O)CC2)nc2c1c(=O)[nH]c(=O)n2C	none
CCCOc1ccc(C(=O)CCC(=O)OCC(=O)N2CC(=O)Nc3ccccc32)cc1	none
O=C(N/C(=C\c1ccc(Br)cc1)c1nc2ccccc2[nH]1)c1ccco1	none
CCOc1ccccc1NC(=O)CN1C(=O)COc2ccc(Cl)cc21	CYP2C19 inh 50.5 (no result: Pyk2 oligo antag)
CCCOC(=O)C(C)n1cnc2sc(C)c(C)c2c1=O (stereo unspecified)	CYP2C19 inh 70, CYP2C9 inhib 56
COc1cccc(NC(=O)c2nnn(Cc3ccc(Br)cc3F)c2N)c1	none (no result: Pyk2 oligo antag)
COc1cc(NC(=O)NCc2ccncc2)cc(OC)c1OC	CYP2C19 inh 61.5, CYP2C9 inhib 67.1
COc1ccc(C2C3=C(Nc4ncnn42)c2ccccc2CC3)cc1OC (stereo unspecified)	CYP2C19 inh 55 (no result: Pyk2 oligo antag)
CC(C)n1c(N2CCN(C(=O)N3CCCCC3)CC2)nc2ccccc21	none
CCOC(=O)Cc1csc(NC(=O)c2ccncc2)n1	CYP2C19 inh 78, CYP2C9 inhib 56
CCCCNc1ccc2nsnc2c1[N+](=O)[O-]	none (no result: CYP2C19 inh, CYP2C9 inhib, CYP2C9 activ, Cav3 T inh, CYP2C19 activ)
C=CCn1cnc2c(c1=O)c1nc3ccccc3nc1n2Cc1ccccc1	none (no result: Pyk2 oligo antag, Cav3 T inh)
COc1ccc(Cl)cc1N1C(=O)C2CCCN2C1c1ccc(F)c(F)c1 (stereo unspecified)	none (no result: Pyk2 oligo antag)
O=C(Nc1ccccc1)NC1(C(=O)N2CCN(c3ncccn3)CC2)CCCCC1	none
NS(=O)(=O)c1ccc(Cc2ncc(C(F)(F)F)cc2Cl)s1	none
Fc1ccc(NC(=S)NCc2ccccn2)cc1	none
O=C(O)CCSc1nnc(-c2cccnc2)n1-c1ccccc1	none
COc1ccc(-n2c(Cc3cccn3C)nnc2SCC(=O)Nc2ccc(F)cc2F)cc1	CYP2C9 inhib 55.3, Cav3 T inh -8.44 (no result: Pyk2 oligo antag)
Cc1ccccc1NC(=O)c1ccc(CN2CCC(Cc3ccccc3)CC2)cc1	Cav3 T inh -7.1
CC(O)Cn1c(=O)c2c(nc(Br)n2Cc2ccccc2)n(C)c1=O (stereo unspecified)	none (no result: CYP2C19 inh, CYP2C9 inhib, CYP2C9 activ, CYP2C19 activ)
Cc1ccc(CSc2nnc(CS(=O)Cc3ccc(Cl)cc3Cl)n2C)cc1 (stereo unspecified)	CYP2C9 inhib 54.4
O=C(CSc1nc(Cc2ccccc2)nc2ccccc12)Nc1nc2c(s1)CCCC2	CYP2C19 inh 84.8, CYP2C9 inhib 93.1, Cav3 T inh -4.75
FC(F)(F)C1=CC(c2ccc(Br)cc2)=NCCN1	none
CCOC(=O)c1sc2ncn(C(CC)C(=O)OCC)c(=O)c2c1C (stereo unspecified)	CYP2C19 inh 60, CYP2C9 inhib 83
Cc1cc(F)ccc1S(=O)(=O)Nc1ccccc1C(=O)Nc1ncn[nH]1	CYP2C19 inh 94.0
Nc1cc(N2CCCCC2)c([N+](=O)[O-])cc1Cl	none (no result: CYP2C19 inh, CYP2C9 inhib, CYP2C9 activ, Cav3 T inh, CYP2C19 activ)
Clc1cccc2sc(-c3nnc(-c4ccccc4)o3)c(Cl)c12	none (no result: CYP2C19 inh, CYP2C9 inhib, CYP2C9 activ, CYP2C19 activ)
CCOc1ccc(N(CC)C(=O)COc2cc(=O)n(CC)c3ccccc23)cc1	CYP2C19 inh 69.9, CYP2C9 inhib 94.4
CC(C)c1nc(SCC(=O)Nc2nc3c(s2)CCCC3)c2ccccc2n1	none
O=C(O)Cc1ccc(C(=O)c2ccccc2F)s1	CYP2C19 inh 50
CCNS(=O)(=O)c1ccc(C)c(-n2cnnn2)c1C	none (no result: CYP2C19 inh, CYP2C9 inhib, CYP2C9 activ, CYP2C19 activ)
Cc1cc(NC(=O)CSc2nc3ccccc3c(=O)n2-c2ccccc2)no1	none
CCCCC(=O)Nc1ccc(NC(=O)c2ccc3c(c2)OCO3)cc1OC	CYP2C19 inh 85.9, CYP2C9 inhib 59.3
O=C(OCC(=O)N1CCN(C(=O)c2ccco2)CC1)c1cc(=O)c2ccccc2o1	none
